Test results from PubChem BioAssay.
Activity calls are given as the source filed them.

Key:
[1] = tested on: Plasmodium falciparum Sir2 (PF13_0152, Sir2A); experiment: Plasmodium falciparum Sir2A binding compounds – biochemical, small-molecule microarray, 635 nm fluorescence, primary screen (AID 1098); conditions: fluorescence 635 nm, higher = more signal;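 also: score merges spot fluorescence intensity with its signal-to-noise ratio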
[2] = probe aDKK1 binding to arrayed compounds – biochemical, biotinylated probe, 635/667 nm fluorescence, primary screen (AID 1099); conditions: small-molecule microarray, higher = more signal;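 also: score merges 667nm spot fluorescence with signal to noise across triplicate slides; reference of the scale not given here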
[3] = probe aCHRDL2 binding to arrayed compounds – biochemical, biotinylated probe, 635/667 nm fluorescence, primary screen (AID 1100); conditions: small-molecule microarray, higher = more signal
[4] = change in splice reporter luminescence, either direction, cell-based, HEK293, spliceosome inhibition project, primary screen (AID 1101); conditions: HEK293 splicing luciferase reporter, 24 h, higher = more signal, called active from +8 up or from −8 down;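 also: HEK293 cells carrying a splicing-competent luciferase reporter gene; test concentration not given here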
[5] = molecular target: Fibroblast growth factor 10 (Homo sapiens) (UniProt O15520); experiment: compounds binding fibroblast growth factor 10 – biochemical, small-molecule microarray, 635 nm fluorescence, primary screen (AID 1102); conditions: FGF10 binding, fluorescence 635 nm, higher = more signal
[6] = tested on: glycogen synthase kinase-3 (GSK3A per assay name; protocol says GSK3B); experiment: compounds binding glycogen synthase kinase-3 – biochemical, small-molecule microarray, 635 nm fluorescence, GSK3A, primary screen (AID 1103); conditions: fluorescence 635 nm, higher = more signal; also: the record names both GSK3A and GSK3B
[7] = molecular target: Epidermal growth factor receptor (Homo sapiens) (UniProt P00533); experiment: compounds binding epidermal growth factor receptor – biochemical, small-molecule microarray, 635 nm fluorescence, primary screen (AID 1104); conditions: EGFR binding, higher = more signal;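 also: score merges 667 nm emission intensity with spot signal to noise over triplicate slides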
[8] = molecular target: Follistatin-related protein 3 (Homo sapiens) (UniProt O95633); experiment: compounds binding follistatin-related protein 3 – biochemical, small-molecule microarray, 635 nm fluorescence, primary screen (AID 1105); conditions: FSTL3 binding, higher = more signal;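 also: score merges emission near 667 nm and signal to noise per printed spot across three slides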
[9] = molecular target: Dickkopf-related protein 1 (Homo sapiens) (UniProt O94907); experiment: small molecules binding DKK1 protein – biochemical, small-molecule microarray, 635 nm fluorescence scan, primary screen (AID 1106); conditions: higher = more signal;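 also: score merges emission near 667 nm with signal to noise over three replicate slides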
[10] = tested on: Inhibin beta A chain (activin A); experiment: small molecules binding activin A – biochemical, small-molecule microarray, 635 nm fluorescence scan, primary screen (AID 1107); conditions: INHBA, higher = more signal;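 also: mouse activin A protein probed at 4.33 µg/mL on printed slides; score merges bound-protein fluorescence near 667 nm with spot signal-to-noise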

Chain of Follistatin-related protein 3 (Homo sapiens) (O95633 whole entry, looked up): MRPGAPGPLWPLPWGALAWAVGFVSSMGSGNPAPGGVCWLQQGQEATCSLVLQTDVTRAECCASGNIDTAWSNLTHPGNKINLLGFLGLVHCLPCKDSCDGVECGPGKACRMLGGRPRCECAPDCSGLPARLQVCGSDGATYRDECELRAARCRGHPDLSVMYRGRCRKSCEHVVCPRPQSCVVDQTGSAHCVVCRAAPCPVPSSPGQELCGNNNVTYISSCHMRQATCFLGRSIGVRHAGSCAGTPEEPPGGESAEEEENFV
Chain of Fibroblast growth factor 10 (Homo sapiens) (O15520 whole entry, looked up): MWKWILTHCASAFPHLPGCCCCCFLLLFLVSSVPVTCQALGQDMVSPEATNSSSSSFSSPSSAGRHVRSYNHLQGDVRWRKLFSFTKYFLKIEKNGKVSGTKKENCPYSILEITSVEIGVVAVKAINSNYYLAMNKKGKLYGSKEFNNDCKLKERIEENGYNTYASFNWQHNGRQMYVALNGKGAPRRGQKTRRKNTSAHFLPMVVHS
Chain of Epidermal growth factor receptor (Homo sapiens) (P00533 whole entry, looked up): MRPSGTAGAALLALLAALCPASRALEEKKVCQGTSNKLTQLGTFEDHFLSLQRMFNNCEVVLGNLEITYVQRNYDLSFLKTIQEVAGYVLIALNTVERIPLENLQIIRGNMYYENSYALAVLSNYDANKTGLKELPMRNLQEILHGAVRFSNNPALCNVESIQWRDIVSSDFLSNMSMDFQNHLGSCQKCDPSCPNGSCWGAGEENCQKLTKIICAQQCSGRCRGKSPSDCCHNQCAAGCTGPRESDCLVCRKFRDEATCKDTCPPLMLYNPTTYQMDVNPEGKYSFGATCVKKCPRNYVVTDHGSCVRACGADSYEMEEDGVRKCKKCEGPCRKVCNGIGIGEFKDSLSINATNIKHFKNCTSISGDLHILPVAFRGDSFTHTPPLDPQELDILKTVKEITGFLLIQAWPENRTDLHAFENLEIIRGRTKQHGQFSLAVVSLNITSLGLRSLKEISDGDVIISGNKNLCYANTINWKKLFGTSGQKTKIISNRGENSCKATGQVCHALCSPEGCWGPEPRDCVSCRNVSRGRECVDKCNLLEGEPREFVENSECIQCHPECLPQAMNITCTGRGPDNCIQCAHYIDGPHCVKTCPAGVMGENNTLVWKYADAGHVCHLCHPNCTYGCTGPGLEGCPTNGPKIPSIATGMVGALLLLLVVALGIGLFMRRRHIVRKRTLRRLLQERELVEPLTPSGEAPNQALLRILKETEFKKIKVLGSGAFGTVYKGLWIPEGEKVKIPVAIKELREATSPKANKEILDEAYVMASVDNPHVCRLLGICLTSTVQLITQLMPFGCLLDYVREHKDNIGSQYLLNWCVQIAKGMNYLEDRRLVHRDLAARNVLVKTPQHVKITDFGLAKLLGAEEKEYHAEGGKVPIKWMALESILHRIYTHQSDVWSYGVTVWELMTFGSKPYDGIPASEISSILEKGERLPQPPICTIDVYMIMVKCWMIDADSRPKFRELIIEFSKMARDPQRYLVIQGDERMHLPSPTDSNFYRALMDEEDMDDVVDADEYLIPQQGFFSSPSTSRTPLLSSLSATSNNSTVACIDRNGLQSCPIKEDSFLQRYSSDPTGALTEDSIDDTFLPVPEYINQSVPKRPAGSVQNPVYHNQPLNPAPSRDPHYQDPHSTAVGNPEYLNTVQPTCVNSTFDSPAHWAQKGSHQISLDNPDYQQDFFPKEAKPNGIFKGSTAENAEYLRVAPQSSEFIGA
Chain of Dickkopf-related protein 1 (Homo sapiens) (O94907 whole entry, looked up): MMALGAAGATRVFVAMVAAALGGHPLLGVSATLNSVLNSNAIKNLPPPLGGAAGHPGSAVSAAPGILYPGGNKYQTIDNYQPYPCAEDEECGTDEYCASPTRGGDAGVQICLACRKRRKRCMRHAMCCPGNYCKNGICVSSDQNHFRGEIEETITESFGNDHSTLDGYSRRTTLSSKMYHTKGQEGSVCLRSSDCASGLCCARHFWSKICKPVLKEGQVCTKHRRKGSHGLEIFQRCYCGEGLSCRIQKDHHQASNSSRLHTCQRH

SMILES	composite z-score [1]	composite z-score [2]	composite z-score [3]	z-score [4]	composite z-score [5]	composite z-score [6]	composite z-score [7]	composite z-score [8]	composite z-score [9]	composite z-score [10]
COc1ccc([Si](C)(C)[C@@H]2[C@@H](CC(=O)N3Cc4ccccc4C[C@H]3CO)O[C@]3(C(=O)N(Cc4cccc(N5CCOC5=O)c4)c4ccccc43)[C@H]2C)cc1	1.21	-0.503	-0.562	-0.589 (inactive)	0.628	0.717	1.01	1.37	1.21	0.792
CC(C)C(O)C1C=CC2C(=O)NC(=O)C2N1Nc1ccccn1 (stereo not given)	1.09	0.886	0.542	1.02 (inactive)	0.109	0.352	-0.216	0.401	-0.0362	1.4
CO[C@H]1O[C@H](CO)[C@@H](OC(=O)Nc2ccccc2-c2ccccc2)[C@H](OC(=O)Nc2ccccc2)[C@H]1OC(=O)Nc1ccccc1	1.43	0.821	0.886	-0.299 (inactive)	1.45	1.33	0.41	1.41	0.993	0.352
C=C(CCCC)C(=O)CC[C@H](OC(=O)c1ccccc1-c1ccccc1C(=O)O)c1ccc(OCCO)cc1	1.25	-0.253	-0.403	1.02 (inactive)	0.569	0.107	0.12	0.0258	0.248	1.09
CC(C)C[C@@H]1NC(=O)[C@@H]2C[C@H](C(=O)NCCCCCCNC(=O)CS)[C@H](c3cccc(OCCO)c3)N2C1=O	1.65	-0.0594	0.237	-0.356 (inactive)	1.31	1.29	0.876	1.52	1.4	0.626
CN(C)CCCCNC(=O)[C@H]1C[C@H]2C(=O)NCC(=O)N2[C@H]1c1ccc(O)cc1	0.978	-0.114	0.0669	-0.127 (inactive)	-0.14	-0.286	-0.603	-0.107	0.0896	-0.0569
COCCOC(=O)N1C(=O)[C@@]2(c3cc(C#CCCO)ccc31)[C@H](c1ccc(OCCO)cc1)N1[C@H](c3ccccc3)[C@H](c3ccccc3)OC(=O)[C@H]1[C@@H]2C(=O)N1CCCCCCC1	1.23	2.43	1.51	0.458 (inactive)	1.25	1.32	1.32	1.54	1.85	1.73
CC(C)N1C(=O)c2ccccc2[C@](C)(C(=O)NCC(F)(F)F)[C@@H]1c1ccc(CO)cc1	0.0632	0.698	1.06	0.88 (inactive)	-1.28	-0.907	-0.333	-0.961	-0.693	0.177
CCOC(=O)C1=CC[C@@H](c2ccc(OC)cc2)N(S(=O)(=O)c2ccc(C)cc2)[C@H]1CC	0.469	0.607	0.88	-1.27 (inactive)	0.996	0.811	0.233	1.1	0.106	0.372
CC(C)C(CO)N1C(=O)[C@@H]2C3C(=O)OCCC/C=C\[C@H]3OC23C=CCN(Cc2ccccc2)C(=O)[C@@H]13 (stereo not given in full)	1.38	-0.0827	0.554	-0.0848 (inactive)	0.0565	-0.54	-1.01	-0.794	-0.551	0.111
O=C1O[C@@H](c2ccccc2)[C@@H](c2ccccc2)N2[C@@H](c3ccccc3OCCO)[C@]3(C(=O)Nc4ccc(C#CCCO)cc43)[C@@H](C(=O)NC[C@H](O)c3ccccc3)[C@H]12	1.69	1.93	1.51	-0.393 (inactive)	0.428	-0.0642	0.249	1.35	0.172	1.41
C=C(COC)C(=O)CC[C@H](OC(=O)c1cccnc1)c1ccc(OCCO)cc1	0.745	-0.163	-0.139	-0.319 (inactive)	1.08	0.538	0.163	1.03	0.624	0.472
CCCC#C[Si](O[C@H](CC)c1cn(Cc2ccccc2)nn1)(C(C)C)C(C)C	0.524	0.109	-0.263	-0.539 (inactive)	0.852	0.49	0.375	1.11	0.576	-0.0374
CCN(CC)c1ccc(N2CC=CC34O[C@@H]5C=CCCOC(=O)C5[C@H]3C(=O)N(C(C)CO)[C@@H]4C2=O)cc1 (stereo not given in full)	1.85	-0.24	0.477	-0.0428 (inactive)	0.0925	0.519	-0.79	-0.157	-0.0888	1.42
COC(=O)C1(Cc2ccccc2)C=C2C(=C(C)C(=O)C2C)CN1 (stereo not given)	1.66	1.21	1.22	1.44 (inactive)	0.231	-0.333	-0.362	0.513	-0.424	1.43
COc1ccc([Si](C)(C)[C@H]2[C@H](CCO)O[C@@]3(C(=O)N(Cc4cccc(N5C(=O)c6ccccc6Oc6ccccc65)c4)c4ccccc43)[C@@H]2C)cc1	0.742	-0.109	-0.236	-1.93 (inactive)	0.396	-0.479	0.111	-0.628	-0.0781	0.212

SMILES	composite z-score [1]	composite z-score [2]	composite z-score [3]	z-score [4]	composite z-score [5]	composite z-score [6]	composite z-score [7]	composite z-score [8]	composite z-score [9]	composite z-score [10]
C[C@@H]1ON(c2ccc(I)cc2)[C@H](c2cccc(NC(=O)OCC3c4ccccc4-c4ccccc43)c2)[C@H]1C(=O)N1C(=O)OC[C@H]1Cc1ccccc1	0.683	1.04	-0.387	-0.271 (inactive)	0.252	0.529	0.325	0.951	1.05	0.529
NCCCCCCNC(=O)[C@@H]1C[C@@H]2C(=O)N3CCC[C@H]3C(=O)N2[C@@H]1c1cccc(OCCO)c1	1.23	0.0549	0.798	-1.42 (inactive)	0.752	0.851	0.405	1.04	1.2	1.01
CN(C)CCCNC(=O)[C@@]1(C)c2ccccc2C(=O)N(Cc2ccc(OC(F)(F)F)cc2)[C@H]1c1ccc(CO)cc1	1.33	-0.0469	0.63	0.399 (inactive)	-0.365	-0.417	-0.786	-0.811	-0.912	0.462
CN1C(=O)C2C(C3CC3)C=C3CN(Cc4cccc(Cl)c4)[C@@H]([C@@H](O)Cc4ccccc4)C3C2C1=O (stereo not given in full)	1.11	-0.217	-0.534	-1.32 (inactive)	0.939	1.13	0.621	0.961	0.396	-0.262
CCCCCCc1nc(Cc2cc(OC)c(OC)c(OC)c2)cc2c1[Si](C(C)C)(C(C)C)O[C@H]2c1ccccc1	0.268	-0.333	-0.511	-0.189 (inactive)	0.351	0.124	0.569	0.594	0.548	0.882
CC(=O)NCCCC[C@@H]1NC(=O)[C@H]2C[C@@H](C(=O)NCCCCCCNC(=O)CS)[C@@H](c3cccc(OCCO)c3)N2C1=O	1.72	-0.11	0.642	-0.662 (inactive)	0.816	1.15	-0.316	0.225	0.363	0.339
COC(=O)[C@@]1(Cc2ccc(F)cc2)[C@H]2c3cc(C(=O)N4CCCC4)n(Cc4ccccn4)c3C[C@H]2CN1C(=O)c1ccccc1	0.919	0.757	1.08	-1.88 (inactive)	0.426	0.453	0.214	0.156	-0.398	0.855
C=C(CCCC)/C(=C/C[C@H](OC(=O)c1ccncc1)c1ccccc1OCCO)c1cc(C(=O)OC)ccc1OC	0.209	-0.126	0.023	-0.63 (inactive)	0.864	0.325	0.0323	0.636	0.273	1.17
C=CCNC(=O)[C@H]1[C@@H]2C(=O)O[C@@H](c3ccccc3)[C@@H](c3ccccc3)N2[C@@H](c2ccc(OCCO)cc2)[C@]12C(=O)Nc1ccccc12	1.39	-0.106	0.747	-0.152 (inactive)	-0.0719	0.164	-0.129	0.227	-0.939	-0.329
COC(=O)[C@@]1(Cc2ccccc2)[C@H]2c3cc(C(=O)N(C)C)n(Cc4ccc(C(F)(F)F)nc4)c3C[C@H]2CN1C(=O)c1ccccc1	1.52	1.17	1.24	-1.16 (inactive)	1.08	1.12	-0.405	0.885	-0.547	0.822
CC(C)C(=C=CC[C@H](O)c1ccccc1OCCO)C[C@H](O)c1cc(Cl)cc(Cl)c1O	1.25	-0.0965	-0.13	-0.605 (inactive)	1.11	0.579	-0.172	0.588	-0.0053	0.149
C=CC[C@@]1(C(=O)N(C)C)N=C(c2ccc(OCCCO)cc2)O[C@@H]1c1ccccc1CN=[N+]=[N-]	0.964	1.19	1.13	-0.475 (inactive)	1.42	1.33	0.493	1.38	0.488	1.23
COc1ccc(C#Cc2ccc3c(c2)[C@]2(C(=O)N3)[C@H](C(=O)O)[C@H]3C(=O)O[C@H](c4ccccc4)[C@H](c4ccccc4)N3[C@@H]2c2ccccc2OCCO)cc1	1.54	-0.161	-0.126	-2.14 (inactive)	1.16	1.31	0.481	0.509	0.301	-0.658
N#Cc1ccc(C(O)C2C=CC3C(=O)NC(=O)C3N2Nc2ccc(Cl)cc2Cl)cc1 (stereo not given)	1.42	0.558	1.13	1.9 (inactive)	0.599	-0.344	0.0129	-0.124	-0.577	1.03
COCCOC(=O)N1C(=O)[C@@]2(c3cc(C#CCC(C(=O)OC)C(=O)OC)ccc31)[C@H](C(=O)Nc1nc3ccccc3s1)[C@H]1C(=O)O[C@H](c3ccccc3)[C@H](c3ccccc3)N1[C@@H]2c1ccc(OCCO)cc1	0.659	0.0831	0.164	0.0491 (inactive)	1.48	1.32	1.03	1	1.04	0.286
CC(C)(C)N1CC=CC23O[C@@H]4C=CCCOC(=O)C4[C@H]2C(=O)N(CCCCCCO)[C@@H]3C1=O (stereo not given in full)	1.34	0.017	0.0876	0.416 (inactive)	-0.0479	-0.404	-1.09	-0.63	-0.983	0.406
